Test results as given in the supplement of paper PMC12067093, “Discovery and optimisation of a covalent ligand for TRIM25 and its application to targeted protein ubiquitination” (Chemical Science, 2025).
The full data set covers some 21,000 targets. This sample favours those with the largest changes.

Compound: Cc1cc(ccc1-c1ccccc1)C(=O)N1CCCN(CC1)C(=O)CCl [compound 10]
Assay: probe-labelled cysteine peptide fold change vs DMSO (competition) (log2 fold change); higher = less target engagement (more negative = stronger competition)
Conditions: THP-1, incubation time: 4 h
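Note: competitive profiling in live THP-1 cells: cysteine peptides tagged with an iodoacetamide desthiobiotin (IA-DTB) probe, intensity after compound treatment relative to DMSO-treated cells.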

Row | Target | probe-labelled cysteine peptide fold change (10 µM) | probe-labelled cysteine peptide fold change (50 µM)
1 | LRRK2_Q5S007_1187_FSCIPEAILNLPHLR (UniProt Q5S007) | -0.0375 | -0.109
2 | MARS_P56192_38_AEVLISTVGPEDCVVPFLTRPK (UniProt P56192) | -0.0722 | 0.0548
3 | MAK16_Q9BXY0_17_QFCSFK (UniProt Q9BXY0) | -0.115 | -0.166
4 | MAK16_Q9BXY0_39_NEYSLTGLCNR (UniProt Q9BXY0) | 0.173 | -0.348
5 | MRPL53_Q96EL3_21_VQFCPFEK (UniProt Q96EL3) | 0.0106 | -0.103
6 | MPC2_O95563_54_WGLVCAGLADMARPAEK (UniProt O95563) | -0.141 | -1.31
7 | MCEE_Q96PE7_166_DCGGVLVELEQA (UniProt Q96PE7) | -0.0643 | 0.17
8 | MTHFD1_P11586_236_GEWIKPGAIVIDCGINYVPDDKKPNGR (UniProt P11586) | -0.116 | -1.23
9 | LRCH3_Q96II8_148_NQLSTLPVHLCNLPLK (UniProt Q96II8) | 0.138 | 0.0632
10 | MIS18A_Q9NYP9_85_AQLEEEAAAAEERPLVFLCSGCR (UniProt Q9NYP9) | 0.00435 | -0.0262
11 | MACF1_Q9UPN3_3109_EIACGAQSEPFPCMTPRPEGLHYQESDGK (UniProt Q9UPN3) | -0.348 | -0.619
12 | MRC2_Q9UBG0_187_IYGSEEDLCALPYHEVYTIQGNSHGKPCTIPFK (UniProt Q9UBG0) | -0.0343 | -0.784
13 | MCM5_P33992_355_AIACLLFGGSRK (UniProt P33992) | -0.159 | -0.759
14 | LRRC40_Q9H9A6_227_HLDCNSNLLETIPPELAGMESLELLYLRR (UniProt Q9H9A6) | -0.229 | -0.459
15 | MRC2_Q9UBG0_201_YDNQWFHGCTSTGR (UniProt Q9UBG0) | -2.14 | -2.04
